# Whole data set: some 2,900 compounds, median “NF-kB SEAP reporter activity, fold change vs agonist alone” near 0.99, cut for the highest 2% near 2.6. The full list was thinned out, with the highest values kept by preference.
# Assays:
# RAW-Dual [1] = experiment: NF-kB SEAP reporter activity, fold change vs agonist alone; higher = enhanced NF-kB activity
# Outline: (§1)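 RAW-Dual macrophages (50,000 cells/well in DMEM, 384-well plates) received 50 nL of library stock by pin tool, then a PRR agonist 1 h later, and were kept at 37 °C, 5% CO2. After 20 hours, supernatant was read for IRF by QuantiLuc luminescence and for NF-κB by QuantiBlue absorbance at 620 nm. Reporter activity is fold change over agonist-alone wells. Cytotoxic wells had IncuCyte confluency below 70% of agonist controls in both mask sets.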
# RAW-Dual [2] = experiment: NF-kB SEAP reporter activity, fold change vs agonist alone; cytotoxicity flag (confluency mask): not cytotoxic; higher = enhanced NF-kB activity
# Outline: as §1
# [3] = library stock concentration (final ~1000-fold dilution): 10 mM, cytotoxicity flag (confluency mask): not cytotoxic, agonist: MPLA (TLR4) […]
# [4] = agonist: ODN 1826 (TLR9) 0.5 ug/mL
# [5] = agonist: Pam2CSK4 (TLR2/6) 0.1 ug/mL
# [6] = agonist: Pam3CSK4 (TLR2/1) 0.1 ug/mL
# [7] = library stock concentration (final ~1000-fold dilution): 10 mM, cytotoxicity flag (confluency mask): not cytotoxic, agonist: Imiquimod (TLR7) […]
compound,measurement,setting,value
NS(=O)(=O)c1ccccc1,NF-kB SEAP reporter activity,RAW-Dual [1]; [3],1.11
NS(=O)(=O)c1ccccc1 (library stock concentration (final ~1000-fold dilution): 10 mM),NF-kB SEAP reporter activity,RAW-Dual [2]; agonist: LPS (TLR4) 0.1 ug/mL,1.04
same,NF-kB SEAP reporter activity,RAW-Dual [2]; [4],0.987
same,NF-kB SEAP reporter activity,RAW-Dual [2]; [5],1.07
same,NF-kB SEAP reporter activity,RAW-Dual [2]; [6],0.771
C=CC1CN2CCC1CC2C(O)c1ccnc2ccc(OC)cc12.C=CC1CN2CCC1CC2C(O)c1ccnc2ccc(OC)cc12.O.O.O=S(=O)(O)O (configuration not stated) (library stock concentration (final ~1000-fold dilution): 10 mM),NF-kB SEAP reporter activity,RAW-Dual [2]; agonist: LPS (TLR4) 0.1 ug/mL,1.16
same,NF-kB SEAP reporter activity,RAW-Dual [2]; [4],0.531
same,NF-kB SEAP reporter activity,RAW-Dual [2]; [5],1.35
same,NF-kB SEAP reporter activity,RAW-Dual [2]; [6],1.05
C=CC1CN2CCC1CC2C(O)c1ccnc2ccc(OC)cc12.C=CC1CN2CCC1CC2C(O)c1ccnc2ccc(OC)cc12.O.O.O=S(=O)(O)O (configuration not stated),NF-kB SEAP reporter activity,RAW-Dual [1]; [7],1.06
same,NF-kB SEAP reporter activity,RAW-Dual [1]; [3],0.931
CN(C)Cc1ccc(S(=O)(=O)n2ccc(/C=C/C(=O)NO)c2)cc1 (library stock concentration (final ~1000-fold dilution): 10 mM),NF-kB SEAP reporter activity,RAW-Dual [2]; agonist: LPS (TLR4) 0.1 ug/mL,4.18
same,NF-kB SEAP reporter activity,RAW-Dual [2]; [4],0.95
same,NF-kB SEAP reporter activity,RAW-Dual [2]; [5],1.03
same,NF-kB SEAP reporter activity,RAW-Dual [2]; [6],0.94
CN(C)Cc1ccc(S(=O)(=O)n2ccc(/C=C/C(=O)NO)c2)cc1,NF-kB SEAP reporter activity,RAW-Dual [1]; [7],1.01
same,NF-kB SEAP reporter activity,RAW-Dual [1]; [3],0.905
CC1(Cn2ccnn2)C(C(=O)O)N2C(=O)CC2S1(=O)=O (configuration not stated),NF-kB SEAP reporter activity,RAW-Dual [1]; [7],1.06
same,NF-kB SEAP reporter activity,RAW-Dual [1]; [3],0.964
CC1(Cn2ccnn2)C(C(=O)O)N2C(=O)CC2S1(=O)=O (configuration not stated) (library stock concentration (final ~1000-fold dilution): 10 mM),NF-kB SEAP reporter activity,RAW-Dual [2]; agonist: LPS (TLR4) 0.1 ug/mL,0.971
same,NF-kB SEAP reporter activity,RAW-Dual [2]; [4],1.03
same,NF-kB SEAP reporter activity,RAW-Dual [2]; [5],0.946
same,NF-kB SEAP reporter activity,RAW-Dual [2]; [6],1.06
CC(C)Nc1cc(-c2c[nH]c(C(=O)NC(CO)c3cccc(Cl)c3)c2)c(Cl)cn1 (configuration not stated),NF-kB SEAP reporter activity,RAW-Dual [1]; [7],0.128
same,NF-kB SEAP reporter activity,RAW-Dual [1]; [3],0.246
CC(C)Nc1cc(-c2c[nH]c(C(=O)NC(CO)c3cccc(Cl)c3)c2)c(Cl)cn1 (configuration not stated) (library stock concentration (final ~1000-fold dilution): 10 mM),NF-kB SEAP reporter activity,RAW-Dual [2]; agonist: LPS (TLR4) 0.1 ug/mL,0.201
same,NF-kB SEAP reporter activity,RAW-Dual [2]; [4],0.189
same,NF-kB SEAP reporter activity,RAW-Dual [2]; [5],0.0811
same,NF-kB SEAP reporter activity,RAW-Dual [2]; [6],0.114
CC#Cc1cncc(-c2ccc3c(c2)C2(N=C(C)C(N)=N2)C2(CCC(OC)CC2)C3)c1 (configuration not stated) (library stock concentration (final ~1000-fold dilution): 10 mM),NF-kB SEAP reporter activity,RAW-Dual [2]; agonist: LPS (TLR4) 0.1 ug/mL,1.15
same,NF-kB SEAP reporter activity,RAW-Dual [2]; [4],0.723
same,NF-kB SEAP reporter activity,RAW-Dual [2]; [5],0.809
same,NF-kB SEAP reporter activity,RAW-Dual [2]; [6],0.972
CC#Cc1cncc(-c2ccc3c(c2)C2(N=C(C)C(N)=N2)C2(CCC(OC)CC2)C3)c1 (configuration not stated),NF-kB SEAP reporter activity,RAW-Dual [1]; [7],1.18
same,NF-kB SEAP reporter activity,RAW-Dual [1]; [3],1.01
Cc1cc(Nc2ncc(Cl)c(Nc3ccccc3S(=O)(=O)C(C)C)n2)c(OC(C)C)cc1C1CCNCC1,NF-kB SEAP reporter activity,"RAW-Dual [1]; library stock concentration (final ~1000-fold dilution): 10 mM, cytotoxicity flag (confluency mask): cytotoxic (confluency <70% of control), agonist: Imiquimod (TLR7) […]",2.07
same,NF-kB SEAP reporter activity,"RAW-Dual [1]; library stock concentration (final ~1000-fold dilution): 10 mM, cytotoxicity flag (confluency mask): cytotoxic (confluency <70% of control), agonist: MPLA (TLR4) […]",0.569
COc1cc(N2CCC(N3CCN(C)CC3)CC2)ccc1Nc1ncc(Cl)c(Nc2ccccc2S(=O)(=O)C(C)C)n1,NF-kB SEAP reporter activity,"RAW-Dual [1]; library stock concentration (final ~1000-fold dilution): 2 mM, cytotoxicity flag (confluency mask): not cytotoxic, agonist: Imiquimod (TLR7) […]",1.28
same,NF-kB SEAP reporter activity,"RAW-Dual [1]; library stock concentration (final ~1000-fold dilution): 2 mM, cytotoxicity flag (confluency mask): not cytotoxic, agonist: MPLA (TLR4) […]",0.939
COc1cc(N2CCC(N3CCN(C)CC3)CC2)ccc1Nc1ncnc(Nc2ccccc2S(=O)(=O)C(C)C)n1 (library stock concentration (final ~1000-fold dilution): 10 mM),NF-kB SEAP reporter activity,RAW-Dual [2]; agonist: LPS (TLR4) 0.1 ug/mL,5.53
same,NF-kB SEAP reporter activity,RAW-Dual [2]; [4],0.961
same,NF-kB SEAP reporter activity,RAW-Dual [2]; [5],0.718
same,NF-kB SEAP reporter activity,RAW-Dual [2]; [6],1.04
COc1cc(N2CCC(N3CCN(C)CC3)CC2)ccc1Nc1ncc(Cl)c(Nc2ccccc2P(C)(C)=O)n1 (library stock concentration (final ~1000-fold dilution): 2 mM),NF-kB SEAP reporter activity,RAW-Dual [2]; agonist: LPS (TLR4) 0.1 ug/mL,2.66
same,NF-kB SEAP reporter activity,RAW-Dual [2]; [4],1.27
same,NF-kB SEAP reporter activity,RAW-Dual [2]; [5],1.28
same,NF-kB SEAP reporter activity,RAW-Dual [2]; [6],1.66
